Compounds with a hit are over-represented: about 2.4% of the library has one in this group of screens.
APOBEC3A inh = human APOBEC3A DNA deaminase inhibition; AID 493011; P31941; inhibition, % at 20 µM; recombinant A3A, FAM/TAMRA ssDNA deamination fluorescence; actives 0.41% (n = 330,000);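 active = at least 40% inhibition at 20 µM here, with at most 30% in a related deaminase screen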
Target sequence (P31941 whole entry, looked up): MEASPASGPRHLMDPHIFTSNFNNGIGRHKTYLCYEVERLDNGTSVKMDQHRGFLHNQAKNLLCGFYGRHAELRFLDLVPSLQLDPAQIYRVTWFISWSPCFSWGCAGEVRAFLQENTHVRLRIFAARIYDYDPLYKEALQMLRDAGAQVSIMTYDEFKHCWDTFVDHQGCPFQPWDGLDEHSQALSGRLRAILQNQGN
M18AAP inhibitor = blocks P. falciparum M18 aspartyl aminopeptidase; recombinant PfM18AAP, H-Glu-NHMec fluorogenic cleavage; inhibition, % at 7.35 µM; actives 1.2% (n = 290,000); AID 1822;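 active = inhibition above the campaign mean inhibition over all tested compounds plus 3 SD, cut at about 28% in these data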
CR mimetic SO = caloric restriction mimetics inhibiting age-related superoxide in yeast; AID 2690; S. cerevisiae aged cells, superoxide DHE fluorescence; hits give low values; actives 0.18% (n = 330,000); superoxide response (% of plate mean), % at 10 µM;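 active = superoxide response under a set limit, about three screen SD below normal, cut at about 65% in these data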;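 also: yeast aged for seven days with compound at 30 °C before DHE staining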
A3G deaminase = inhibitors of human APOBEC3G DNA deaminase; inhibition, % at 20 µM; recombinant A3G, ssDNA deamination FAM/TAMRA fluorescence; actives 0.28% (n = 330,000); Q9HC16;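 active = inhibition of at least 40% at 20 µM, with no more than 30% in the related APOBEC3A deaminase screen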
Target sequence (Q9HC16 whole entry, looked up): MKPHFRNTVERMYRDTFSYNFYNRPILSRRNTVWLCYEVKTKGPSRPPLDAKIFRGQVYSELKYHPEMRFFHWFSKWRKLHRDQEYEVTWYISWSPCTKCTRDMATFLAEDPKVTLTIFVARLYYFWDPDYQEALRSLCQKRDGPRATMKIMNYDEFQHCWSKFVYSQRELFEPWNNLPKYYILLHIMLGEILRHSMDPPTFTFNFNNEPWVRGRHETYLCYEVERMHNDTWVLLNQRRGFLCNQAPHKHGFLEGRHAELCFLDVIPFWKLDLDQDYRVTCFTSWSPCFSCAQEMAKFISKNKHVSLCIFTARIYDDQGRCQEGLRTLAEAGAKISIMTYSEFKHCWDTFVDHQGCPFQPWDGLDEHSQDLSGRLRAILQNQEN
PfG6PD inh = PfG6PD (Plasmodium falciparum) enzyme inhibition. PfGluPho enzyme, NADPH resazurin-diaphorase fluorescence. inhibition, % at 20 µM. actives 0.78% (n = 350,000). AID 504690;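 active = inhibition reaching at least a set limit at 20 µM in the primary screen, cut at about 59% in these data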
PfGluPho conf = confirmation of Plasmodium falciparum G6PD inhibitors; shares compounds with PfG6PD inh; recombinant PfGluPho, NADPH-diaphorase-resazurin fluorescence; inhibition, % at 20 µM; actives 34% (n = 2,400); AID 504753;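 active = inhibition of at least 50% at 20 µM in any single replicate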
Diaph ctr 10uM = diaphorase inhibition or oxidation at 10 uM NADPH | shares compounds with PfG6PD inh | diaphorase-coupled resazurin reduction, fluorescence, NADPH 10 uM | inhibition, % at 20 µM | actives 39% (n = 820);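 active = average inhibition reaching 50% or more with the compound at 20 µM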;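 also: resorufin red fluorescence formed as diaphorase reduces resazurin using NADPH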
Diaphorase 30uM = diaphorase inhibition or oxidation at 30 uM NADPH; shares compounds with PfG6PD inh; Diaphorase/resazurin coupled assay, resorufin fluorescence; inhibition, % at 20 µM; actives 29% (n = 820); AID 504863;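 active = inhibition averaging 50% or more, tested at 20 µM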
Hits are given with their value; – = inactive; · = no result shown.

SMILES	APOBEC3A inh	M18AAP inhibitor	CR mimetic SO	A3G deaminase	PfG6PD inh	PfGluPho conf	others
O=C(C[C@H]1C/C=C\C[C@H](NC(=O)OCC2c3ccccc3-c3ccccc32)C(=O)O[C@H](c2ccccc2)CNC1=O)N[C@H](CO)Cc1ccccc1	–	·	–	–	–	·
CCOC(=O)C1=C(c2ccccc2)N=c2s/c(=C\c3cc(OC)c(OC)c(OC)c3)c(=O)n2C1c1cccs1 (stereo unspecified)	–	–	–	–	–	·
COc1cccc(CNC(=O)C2CCN(S(=O)(=O)c3ccc(Br)s3)CC2)c1	–	–	–	–	–	·
CN(CC(=O)N1CCN(Cc2ccccc2)CC1)C(=O)Cc1cccc2ccccc12	–	·	–	–	–	·
CCn1c(O)c(C=Nc2ccccc2)sc1=S	–	–	–	–	68	–
CCCCC#Cc1ccccc1CC(=O)Nc1ccccc1	–	–	–	–	–	·
COc1cc2c(cc1[N+](=O)[O-])-c1ccc([N+](=O)[O-])cc1C2=NNC(N)=S	·	·	·	·	73	–
Cc1cc(C)nc(N/N=C/c2ccco2)n1	–	–	–	–	–	·
NC(=S)NN=C1c2cc(Cl)ccc2-c2c1cc(Cl)cc2[N+](=O)[O-]	·	·	·	·	–	·
CS(=O)(=O)N(CC(=O)N1CCCC1)C1CCCCC1	·	·	·	·	–	·
C=CCN1C=C2C(=O)C(C)(OC(=O)CCC(=O)OC)C(=O)C(Br)=C2C=C1c1ccc(OC)cc1 (stereo unspecified)	–	·	–	–	86	55	Diaph ctr 10uM=–;Diaphorase 30uM=–
Cc1ccc(C2(C(=O)N3CCC(n4nc(-c5ccccc5)oc4=O)CC3)CC2)cc1	–	–	–	–	–	·
C[C@H]1CN([C@@H](C)CO)C(=O)CCCn2cc(nn2)CO[C@@H]1CN(C)C(=O)Nc1ccccc1C(F)(F)F	·	·	·	·	–	·
Cc1ccc(C(=O)/C=C/C(=O)c2ccc(C)cc2)cc1	–	–	–	–	76	51	Diaph ctr 10uM=–;Diaphorase 30uM=–
O=C(COC(=O)c1ccc2c(c1[N+](=O)[O-])C(=O)c1ccccc1C2=O)NC1CC1	–	–	–	–	60	54	Diaph ctr 10uM=–;Diaphorase 30uM=–
Cc1cc(C)c2c(-n3cccc3)c(NC(=O)OC(C)C)sc2n1	–	–	–	–	62	–
COc1cccc(/C=N/NC(=O)c2c(C)nc3ccc(Br)cn23)c1	–	–	–	–	91	54	Diaph ctr 10uM=–;Diaphorase 30uM=–
COc1ccc(Nc2cc(C)c3ccccc3n2)cc1	–	–	–	–	66	–
CCNC(=S)N/N=C/c1cccc(OCc2c(F)cccc2Cl)c1	–	–	–	–	60	–
CC1CC(C)CN(C(=O)CSc2nc(N)cc(=O)[nH]2)C1 (stereo unspecified)	–	–	–	–	–	·
CCC(C)(C)NC(=O)C(c1ccc(C)cc1)N(Cc1cccs1)C(=O)c1ccc2c(c1)OCCO2 (stereo unspecified)	–	–	–	–	62	–
Cc1cc(C=C2C(=O)c3ccccc3C2=O)c(C)n1-c1cccc(C(=O)O)c1	–	–	–	–	61	–
COc1cccc(C(=O)Nc2sc3c(c2C#N)CCN(C(C)=O)C3)c1	–	–	–	–	61	–
CN(CC(=O)Nc1cccc(F)c1)C(=O)c1cccc(S(=O)(=O)N2CC3(C)CC2CC(C)(C)C3)c1 (stereo unspecified)	–	·	–	–	–	·
COC1=C(N)C(=O)c2nc(C)ccc2C1=O	·	·	·	·	109	93	Diaph ctr 10uM=–;Diaphorase 30uM=57
SMILES	APOBEC3A inh	M18AAP inhibitor	CR mimetic SO	A3G deaminase	PfG6PD inh	PfGluPho conf	others
O=C(O)c1cc(N2C(=O)C=CC2=O)cc(N2C(=O)C=CC2=O)c1	·	·	·	·	120.9	104.6	Diaph ctr 10uM=–;Diaphorase 30uM=–
Cc1cc(C)nc(/N=C(\N)Nc2ccccc2-c2ccccc2)n1	–	–	–	–	72	55	Diaph ctr 10uM=52;Diaphorase 30uM=–
O=c1c2ccccc2sn1-c1ccc(Cl)cc1	·	·	·	·	126	106	Diaph ctr 10uM=–;Diaphorase 30uM=–
COc1cccc(C(=O)Nc2sc3c(c2C(=O)O)CCCC3)c1	–	–	–	–	88	–
Cc1sc(-n2c(C)cc(/C=C3\SC(=S)NC3=O)c2C)c(C#N)c1C	–	–	–	–	–	·
COc1ccc2ccccc2c1C1CC(=O)N2CN(C3CCCCC3)CSC2=C1C#N (stereo unspecified)	–	–	–	–	72	65	Diaph ctr 10uM=–;Diaphorase 30uM=–
CC1CCCC(C)N1C(=O)COC(=O)c1ccc2ccccc2n1 (stereo unspecified)	–	·	–	–	–	·
CCCc1nc(SCc2ccc(Cl)cc2Cl)n[nH]1	–	–	–	–	72	–
CCN(CC)CCCN1C=C2C(=O)C(C)(OC(=O)CCC(=O)OC)C(=O)C(Br)=C2C=C1c1ccc(OC)cc1 (stereo unspecified)	–	·	–	–	–	·
COc1ccccc1CNC(=O)c1cc(-c2ccccc2C)n(CC2CC(c3cccc([N+](=O)[O-])c3)=NO2)n1 (stereo unspecified)	–	·	–	–	–	·
CCOC(=O)c1cc2c(c(-c3ccccc3)n1)[C@@H](CCO)N(S(=O)(=O)C(C)(C)C)C2	·	·	·	·	–	·
S=c1nccc(-c2ccc(Cl)cc2)[nH]1	–	–	–	–	–	·
Cc1ccc(S(=O)(=O)N2CCN(C(=O)COC(=O)CNC(=O)c3ccccc3F)CC2)c(C)c1	·	·	·	·	–	·
COc1cccc(NC(=O)c2ccc3c(c2)N(C)CCS3)c1	–	–	–	–	94	–
Clc1ccccc1OCCCOc1cccc2cccnc12	–	–	–	–	–	·
COc1ccc(C2c3sc(=O)[nH]c3SC3C(=O)N(c4ccccc4)C(=O)C32)cc1 (stereo unspecified)	–	–	–	–	–	·
Cn1cc([N+](=O)[O-])c(C(=O)Nc2ccc3nc(-c4ccccc4)[nH]c3c2)n1	–	–	–	–	62	–
O=C(CN1CCN(c2cccc(C(F)(F)F)c2)CC1)Nc1ccc2c(c1)OCCCO2	·	·	·	·	–	·
O=C(N/N=C/c1ccccn1)c1cccc(S(=O)(=O)Nc2ccccc2Cl)c1	–	–	–	–	–	·
COc1ccc(OC)c(/C=N/NC(=O)c2cccc3ccccc23)c1	–	·	–	–	–	·
S=C(N/N=C/c1ccc2ncccc2c1)Nc1cccnc1	–	–	–	–	69	–
O=C(C[C@H]1C[C@@H]2c3cc(NS(=O)(=O)c4ccccc4)ccc3O[C@@H]2[C@H](CO)O1)N1CCOCC1	·	·	·	·	–	·
Cc1ccc(-n2sc3cc(F)ccc3c2=O)c(C)c1	·	·	·	·	124	104	Diaph ctr 10uM=–;Diaphorase 30uM=–
CCSc1nnc(Nc2ccc(C)cc2)s1	–	–	–	–	66	–
O=C(CC(=O)N/N=C/c1c(F)cccc1Cl)NCc1ccccc1	–	–	–	–	77	67	Diaph ctr 10uM=62;Diaphorase 30uM=52
O=C(CNCc1ccc(Cl)cc1)Nc1cc(S(=O)(=O)N2CCCC2)ccc1Cl	·	·	·	·	–	·
Cc1ccc(/C=C/C(=O)NCCc2cccc(Cl)c2)o1	–	–	–	–	63	49	Diaph ctr 10uM=–;Diaphorase 30uM=–
CCOC(=O)N1CCN(C(=O)/C=C/c2ccc(C(C)(C)C)cc2)CC1	–	–	–	–	–	·

Assay outcomes from PubChem.
